Data published in paper PMC7862700, “An all-to-all approach to the identification of sequence-specific readers for epigenetic DNA modifications on cytosine”.

What was measured:
Test in all cases: DAPPL (digital affinity profiling via proximity ligation, sequencing); 10 mM Tris-HCl pH 7.5, 50 mM NaCl, 1 mM DTT, 4% glycerol, room temperature, 30 min; GST-TFs on glutathione beads, 16-mer random dsDNA library, 0.1% formaldehyde crosslink after washing; high values mean tight binding
[1] = biological target: T1, FEV (Homo sapiens, UniProt Q99581 1-238); details: protein: recombinant; tags: N-terminal GST; dsDNA, one strand shown
T1 sequence: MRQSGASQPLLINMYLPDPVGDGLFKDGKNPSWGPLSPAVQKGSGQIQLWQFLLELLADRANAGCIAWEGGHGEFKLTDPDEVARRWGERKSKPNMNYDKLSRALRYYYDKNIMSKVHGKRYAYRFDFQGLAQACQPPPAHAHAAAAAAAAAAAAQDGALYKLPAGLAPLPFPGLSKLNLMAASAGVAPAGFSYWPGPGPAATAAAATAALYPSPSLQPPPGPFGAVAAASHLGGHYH
Method in brief: (§1)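 After expression in yeast as GST fusions, human transcription factors were bound to glutathione beads, DNA-barcoded and mixed with a tag-only sample. The pools were incubated with 200 nmole of a 16-mer random double-stranded DNA library in Tris/NaCl/DTT/glycerol buffer (30 min, room temperature), washed and crosslinked with 0.1% formaldehyde. Proximity ligation with BsaI/T4 ligase ran for 1 h at 37 °C, before PCR amplification and sequencing on an Illumina NextSeq500. Binding signal is a hexamer's read frequency for a factor divided by its frequency for the tag-only sample.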

[2] = biological target: ETV5 (Homo sapiens, UniProt P41161 1-510); details: protein: recombinant; tags: N-terminal GST; dsDNA, one strand shown
Method in brief: as §1

[3] = biological target: HSF1 (Homo sapiens, UniProt Q00613 1-529); details: protein: recombinant; tags: N-terminal GST; chain copies: 3; dsDNA, one strand shown
Method in brief: as §1

[4] = biological target: T2, SPIC (Homo sapiens, UniProt Q8N5J4 1-248); details: protein: recombinant; tags: N-terminal GST; dsDNA, one strand shown
T2 sequence: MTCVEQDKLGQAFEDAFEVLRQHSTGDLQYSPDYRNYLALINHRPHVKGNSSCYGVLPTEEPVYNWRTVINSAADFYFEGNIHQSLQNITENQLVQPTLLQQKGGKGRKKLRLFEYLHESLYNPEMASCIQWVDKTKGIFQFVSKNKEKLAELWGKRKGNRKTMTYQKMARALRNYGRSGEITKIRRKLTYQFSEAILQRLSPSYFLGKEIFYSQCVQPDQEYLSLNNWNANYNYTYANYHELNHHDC
Method in brief: as §1

[5] = biological target: ELF4 (Homo sapiens, UniProt Q99607 1-663); details: protein: recombinant; tags: N-terminal GST; dsDNA, one strand shown
Method in brief: as §1

[6] = biological target: T3, ELK4 (Homo sapiens, UniProt P28324-2 1-405); details: protein: recombinant; tags: N-terminal GST; dsDNA, one strand shown
T3 sequence: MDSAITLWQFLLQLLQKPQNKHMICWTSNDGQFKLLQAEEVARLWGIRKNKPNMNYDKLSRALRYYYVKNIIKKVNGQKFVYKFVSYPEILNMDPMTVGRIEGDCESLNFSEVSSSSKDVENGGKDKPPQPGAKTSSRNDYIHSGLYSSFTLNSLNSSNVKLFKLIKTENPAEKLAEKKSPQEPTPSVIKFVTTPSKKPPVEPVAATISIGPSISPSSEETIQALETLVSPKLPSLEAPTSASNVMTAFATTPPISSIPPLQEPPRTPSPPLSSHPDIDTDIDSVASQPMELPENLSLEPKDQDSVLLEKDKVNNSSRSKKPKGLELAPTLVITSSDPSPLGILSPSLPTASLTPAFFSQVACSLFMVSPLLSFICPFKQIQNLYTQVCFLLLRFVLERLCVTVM
Method in brief: as §1

[7] = biological target: T4, ETV2 (Homo sapiens, UniProt O00321 1-342); details: protein: recombinant; tags: N-terminal GST; dsDNA, one strand shown
T4 sequence: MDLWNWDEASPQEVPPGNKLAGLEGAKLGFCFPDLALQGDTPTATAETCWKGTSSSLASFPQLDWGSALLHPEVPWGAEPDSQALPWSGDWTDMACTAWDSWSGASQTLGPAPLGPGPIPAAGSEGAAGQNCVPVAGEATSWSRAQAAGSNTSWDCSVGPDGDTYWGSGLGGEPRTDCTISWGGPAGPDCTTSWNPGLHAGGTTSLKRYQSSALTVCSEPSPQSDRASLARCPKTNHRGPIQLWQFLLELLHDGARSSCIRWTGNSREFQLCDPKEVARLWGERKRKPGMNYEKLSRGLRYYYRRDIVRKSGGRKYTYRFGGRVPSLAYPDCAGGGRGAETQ
Method in brief: as §1

[8] = biological target: T5, ELF3 (Homo sapiens, UniProt P78545 1-371); details: protein: recombinant; tags: N-terminal GST; dsDNA, one strand shown
T5 sequence: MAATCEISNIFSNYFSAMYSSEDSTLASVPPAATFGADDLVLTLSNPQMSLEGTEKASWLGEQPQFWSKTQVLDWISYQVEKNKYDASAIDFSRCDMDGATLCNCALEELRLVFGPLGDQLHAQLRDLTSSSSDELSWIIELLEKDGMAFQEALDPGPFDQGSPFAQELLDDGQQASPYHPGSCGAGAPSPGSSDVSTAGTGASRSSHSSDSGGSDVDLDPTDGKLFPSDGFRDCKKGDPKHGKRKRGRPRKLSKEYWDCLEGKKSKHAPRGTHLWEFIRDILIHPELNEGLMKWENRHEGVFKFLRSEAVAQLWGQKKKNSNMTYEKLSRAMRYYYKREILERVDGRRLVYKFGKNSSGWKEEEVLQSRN
Method in brief: as §1

[9] = biological target: ETV1 (Homo sapiens, UniProt P50549 1-477); details: protein: recombinant; tags: N-terminal GST; dsDNA, one strand shown
Method in brief: as §1

Sequence of ELF4 (Q99607 whole entry): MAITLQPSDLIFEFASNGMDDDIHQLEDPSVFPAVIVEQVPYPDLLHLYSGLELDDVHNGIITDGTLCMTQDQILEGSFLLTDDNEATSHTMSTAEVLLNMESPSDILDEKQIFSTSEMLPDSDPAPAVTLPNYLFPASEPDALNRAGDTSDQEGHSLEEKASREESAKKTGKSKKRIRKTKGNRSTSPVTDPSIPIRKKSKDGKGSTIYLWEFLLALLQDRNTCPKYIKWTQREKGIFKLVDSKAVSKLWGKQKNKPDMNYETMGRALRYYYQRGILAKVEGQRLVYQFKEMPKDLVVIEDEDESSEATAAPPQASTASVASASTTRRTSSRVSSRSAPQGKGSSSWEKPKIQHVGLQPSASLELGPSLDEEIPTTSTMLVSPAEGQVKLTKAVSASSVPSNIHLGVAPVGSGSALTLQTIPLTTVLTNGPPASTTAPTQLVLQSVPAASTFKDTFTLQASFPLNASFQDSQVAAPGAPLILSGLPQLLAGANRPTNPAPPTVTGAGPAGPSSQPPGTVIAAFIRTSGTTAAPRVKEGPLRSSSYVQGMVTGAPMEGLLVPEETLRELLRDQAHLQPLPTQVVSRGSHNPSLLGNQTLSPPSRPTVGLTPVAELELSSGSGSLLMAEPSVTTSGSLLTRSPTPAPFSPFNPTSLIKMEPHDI
Sequence of ETV5 (P41161 whole entry): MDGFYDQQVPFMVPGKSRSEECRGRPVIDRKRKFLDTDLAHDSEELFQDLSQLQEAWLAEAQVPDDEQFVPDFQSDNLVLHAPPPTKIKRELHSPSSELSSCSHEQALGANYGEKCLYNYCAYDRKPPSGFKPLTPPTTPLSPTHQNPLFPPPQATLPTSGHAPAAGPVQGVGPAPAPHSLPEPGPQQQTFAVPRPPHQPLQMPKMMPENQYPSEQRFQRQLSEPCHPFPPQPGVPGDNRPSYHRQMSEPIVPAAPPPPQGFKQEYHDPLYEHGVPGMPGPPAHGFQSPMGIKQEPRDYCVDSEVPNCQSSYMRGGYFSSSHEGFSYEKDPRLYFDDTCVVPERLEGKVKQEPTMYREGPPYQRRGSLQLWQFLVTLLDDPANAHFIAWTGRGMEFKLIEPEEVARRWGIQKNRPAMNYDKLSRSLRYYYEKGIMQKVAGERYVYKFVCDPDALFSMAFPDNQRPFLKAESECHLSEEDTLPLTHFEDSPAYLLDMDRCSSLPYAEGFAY
Sequence of ETV1 (P50549 whole entry): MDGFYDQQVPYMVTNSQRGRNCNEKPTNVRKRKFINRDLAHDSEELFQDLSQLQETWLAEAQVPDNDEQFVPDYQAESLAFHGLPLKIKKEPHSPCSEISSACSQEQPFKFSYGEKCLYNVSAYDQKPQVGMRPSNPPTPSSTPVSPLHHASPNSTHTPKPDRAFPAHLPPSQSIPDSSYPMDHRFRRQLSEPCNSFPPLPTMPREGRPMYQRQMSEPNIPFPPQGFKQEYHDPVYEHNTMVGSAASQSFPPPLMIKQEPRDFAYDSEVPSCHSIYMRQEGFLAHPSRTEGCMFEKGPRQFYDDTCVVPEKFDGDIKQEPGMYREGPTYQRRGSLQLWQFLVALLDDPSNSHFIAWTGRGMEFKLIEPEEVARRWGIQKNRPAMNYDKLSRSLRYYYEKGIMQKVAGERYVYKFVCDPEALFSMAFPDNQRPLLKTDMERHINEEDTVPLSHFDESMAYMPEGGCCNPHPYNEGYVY
Sequence of HSF1 (Q00613 whole entry): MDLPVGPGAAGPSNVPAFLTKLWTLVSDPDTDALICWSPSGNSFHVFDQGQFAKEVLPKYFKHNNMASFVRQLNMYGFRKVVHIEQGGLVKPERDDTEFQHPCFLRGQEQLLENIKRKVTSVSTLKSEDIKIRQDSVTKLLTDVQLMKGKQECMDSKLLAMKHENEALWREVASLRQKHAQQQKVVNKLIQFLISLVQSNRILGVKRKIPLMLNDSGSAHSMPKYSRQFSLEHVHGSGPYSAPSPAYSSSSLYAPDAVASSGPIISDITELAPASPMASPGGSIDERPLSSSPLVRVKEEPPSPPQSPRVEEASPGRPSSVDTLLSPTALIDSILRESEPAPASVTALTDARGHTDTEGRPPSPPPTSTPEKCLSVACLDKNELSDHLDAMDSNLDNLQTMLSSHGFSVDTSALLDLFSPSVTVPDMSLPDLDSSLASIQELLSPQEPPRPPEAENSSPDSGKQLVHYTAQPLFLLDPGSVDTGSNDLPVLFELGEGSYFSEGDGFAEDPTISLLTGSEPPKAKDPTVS

GTTCCG
binding signal [1]: 1.99 fold enrichment (6-mer frequency, TF over GST control) | binding signal [2]: 1.94 fold enrichment (6-mer frequency, TF over GST control) | binding signal [3]: 1.05 fold enrichment (6-mer frequency, TF over GST control) | binding signal [4]: 2.08 fold enrichment (6-mer frequency, TF over GST control) | binding signal [5]: 1.64 fold enrichment (6-mer frequency, TF over GST control) | binding signal [6]: 1.79 fold enrichment (6-mer frequency, TF over GST control) | binding signal [7]: 1.61 fold enrichment (6-mer frequency, TF over GST control) | binding signal [8]: 1.82 fold enrichment (6-mer frequency, TF over GST control) | binding signal [9]: 2.07 fold enrichment (6-mer frequency, TF over GST control)
